Test results taken from PubChem BioAssay.
Calls of active or inactive are those of the source.

Experiments:
[1] = binders of probe aFSTL3 on microarray, primary screen, stem cell growth factor project, biochemical, small-molecule microarray, fluorescence 635/667 (AID 1064); conditions: higher = more signal;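 further: measures binding of the biotinylated anti-FSTL3 antibody to printed compounds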
[2] = binders from COS7 lysate, DM2A8 probe, primary screen, torsin A project, cell lysate, small-molecule microarray, fluorescence 635/667 (AID 1065); conditions: higher = more signal, COS7 lysate expressing mutant human TOR1A
[3] = binders of probe aFGF2 on microarray, primary screen, stem cell growth factor project, biochemical, small-molecule microarray, fluorescence 635/667 (AID 1067); conditions: higher = more signal;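 further: measures binding of biotinylated aFGF2 protein to printed compounds on slides; z-score merges feature fluorescence and signal-to-noise across triplicate slides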
[4] = binders of probe aFGF10 on microarray, primary screen, stem cell growth factor project, biochemical, small-molecule microarray, fluorescence 635/667 (AID 1071); conditions: higher = more signal;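 further: score merges 667 nm spot intensity and signal to noise from triplicate slides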
[5] = biological target: Neurogenic locus notch homolog protein 2 (Homo sapiens) (UniProt Q04721); experiment: Notch2 binders on small-molecule microarrays, primary screen, biochemical, small-molecule microarray, 635 nm fluorescence, stem cell growth factors (AID 1073); conditions: Notch2 binding, higher = more signal
Sequence of Neurogenic locus notch homolog protein 2 (Homo sapiens) (Q04721 whole entry, looked up, canonical isoform): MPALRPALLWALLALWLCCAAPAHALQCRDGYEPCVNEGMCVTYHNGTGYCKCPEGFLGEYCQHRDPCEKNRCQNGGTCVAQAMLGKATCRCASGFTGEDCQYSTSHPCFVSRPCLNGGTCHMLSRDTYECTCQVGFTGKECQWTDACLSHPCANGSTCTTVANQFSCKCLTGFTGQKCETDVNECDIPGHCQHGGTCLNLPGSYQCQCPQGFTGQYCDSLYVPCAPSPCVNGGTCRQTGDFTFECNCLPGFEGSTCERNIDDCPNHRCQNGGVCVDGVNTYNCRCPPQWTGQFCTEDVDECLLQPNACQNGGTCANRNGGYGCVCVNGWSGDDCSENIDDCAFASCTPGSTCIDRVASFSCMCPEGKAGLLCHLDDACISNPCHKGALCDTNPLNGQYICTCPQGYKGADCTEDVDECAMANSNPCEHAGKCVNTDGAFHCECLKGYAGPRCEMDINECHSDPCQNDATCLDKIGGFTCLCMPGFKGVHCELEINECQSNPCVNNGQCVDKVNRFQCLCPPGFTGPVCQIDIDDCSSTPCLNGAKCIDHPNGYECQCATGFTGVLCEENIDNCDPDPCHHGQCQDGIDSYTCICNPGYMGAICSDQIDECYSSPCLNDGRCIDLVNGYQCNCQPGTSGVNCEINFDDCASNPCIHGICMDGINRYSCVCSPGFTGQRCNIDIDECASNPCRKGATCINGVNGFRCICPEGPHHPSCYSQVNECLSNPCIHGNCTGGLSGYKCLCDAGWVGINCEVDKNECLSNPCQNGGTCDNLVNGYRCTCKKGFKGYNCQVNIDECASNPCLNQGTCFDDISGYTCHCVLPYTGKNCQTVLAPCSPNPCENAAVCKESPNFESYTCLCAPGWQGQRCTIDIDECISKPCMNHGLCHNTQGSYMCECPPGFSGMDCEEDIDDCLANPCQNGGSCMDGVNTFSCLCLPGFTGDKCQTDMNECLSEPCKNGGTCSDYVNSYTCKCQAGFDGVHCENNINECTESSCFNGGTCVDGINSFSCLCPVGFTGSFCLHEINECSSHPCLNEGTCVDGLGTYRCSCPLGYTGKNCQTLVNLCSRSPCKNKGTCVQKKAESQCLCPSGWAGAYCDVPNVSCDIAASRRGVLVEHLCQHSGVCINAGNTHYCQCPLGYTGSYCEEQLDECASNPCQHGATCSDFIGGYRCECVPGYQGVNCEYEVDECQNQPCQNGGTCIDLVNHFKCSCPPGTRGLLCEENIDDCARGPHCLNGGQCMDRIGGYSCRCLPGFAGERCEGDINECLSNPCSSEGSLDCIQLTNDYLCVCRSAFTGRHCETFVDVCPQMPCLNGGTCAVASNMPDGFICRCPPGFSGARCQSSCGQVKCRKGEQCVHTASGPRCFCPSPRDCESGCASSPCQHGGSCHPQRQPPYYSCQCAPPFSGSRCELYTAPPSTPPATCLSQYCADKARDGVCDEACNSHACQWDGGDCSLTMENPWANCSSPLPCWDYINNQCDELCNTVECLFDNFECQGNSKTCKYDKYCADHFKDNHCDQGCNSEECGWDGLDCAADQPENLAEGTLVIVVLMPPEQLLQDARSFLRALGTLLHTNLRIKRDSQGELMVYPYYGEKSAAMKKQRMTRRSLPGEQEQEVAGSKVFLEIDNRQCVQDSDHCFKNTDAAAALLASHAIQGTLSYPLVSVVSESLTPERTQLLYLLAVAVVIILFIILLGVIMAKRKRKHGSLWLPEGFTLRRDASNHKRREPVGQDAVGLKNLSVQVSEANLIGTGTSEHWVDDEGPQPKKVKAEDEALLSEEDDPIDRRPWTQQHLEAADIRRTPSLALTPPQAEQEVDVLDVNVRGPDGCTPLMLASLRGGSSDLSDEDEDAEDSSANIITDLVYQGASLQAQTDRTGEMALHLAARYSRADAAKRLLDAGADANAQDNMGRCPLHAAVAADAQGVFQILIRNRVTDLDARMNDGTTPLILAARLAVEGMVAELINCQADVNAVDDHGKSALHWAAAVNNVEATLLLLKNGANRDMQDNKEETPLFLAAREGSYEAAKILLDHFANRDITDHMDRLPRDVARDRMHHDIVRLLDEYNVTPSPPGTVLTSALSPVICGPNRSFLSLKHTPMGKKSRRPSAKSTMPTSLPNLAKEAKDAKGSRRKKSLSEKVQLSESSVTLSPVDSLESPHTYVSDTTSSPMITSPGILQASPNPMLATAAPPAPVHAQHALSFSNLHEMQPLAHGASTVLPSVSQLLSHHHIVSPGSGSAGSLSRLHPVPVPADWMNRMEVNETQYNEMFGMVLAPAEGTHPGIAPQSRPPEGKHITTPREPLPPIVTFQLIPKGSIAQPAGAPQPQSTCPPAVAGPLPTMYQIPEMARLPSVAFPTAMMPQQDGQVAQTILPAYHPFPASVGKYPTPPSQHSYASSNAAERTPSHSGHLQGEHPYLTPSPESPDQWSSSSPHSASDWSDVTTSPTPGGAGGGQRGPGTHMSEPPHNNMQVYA

[6] = biological target: Pro-neuregulin-1, membrane-bound isoform (Homo sapiens) (UniProt Q02297); experiment: NRG1 binders on small-molecule microarrays, primary screen, psychiatric disease protein project, biochemical, small-molecule microarray, fluorescence 635/667 (AID 1075); conditions: NRG1 binding, 635 nm fluorescence, higher = more signal;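 further: score combines 667 nm spot fluorescence with signal to noise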
[7] = tested on: Neuregulin-1 EGF-like domain; experiment: binders of neuregulin-1 EGF-like domain, primary screen, biochemical, small-molecule microarray, 635 nm fluorescence (AID 1081); conditions: small-molecule microarray binding, higher = more signal;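 further: binding of the protein to compounds printed on small-molecule microarray slides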
[8] = FRG1 promoter luciferase signal modulators, primary screen, FRG1 inhibition for FSHD, cell-based, C2C12 myotubes, firefly/Renilla luciferase, luminescence (AID 1084); conditions: higher = more signal, called active from +8 up or from −8 down
[9] = binders of probe aFST on microarray, primary screen, stem cell growth factor project, biochemical, small-molecule microarray, fluorescence 635/667 (AID 1086); conditions: higher = more signal;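 further: score merges 667 nm fluorescence with signal-to-noise of each printed compound spot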
[10] = binders of probe aHhip on microarray, primary screen, stem cell growth factor project, biochemical, small-molecule microarray, fluorescence 635/667 (AID 1087); conditions: higher = more signal;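 further: score merges spot fluorescence at 667nm with spot signal to noise ratio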
[11] = tested on: PRMT1 (protein arginine N-methyltransferase 1); experiment: PRMT1 binders on small-molecule microarrays, primary screen, biochemical, small-molecule microarray, 635 nm fluorescence (AID 1088); conditions: small-molecule microarray binding, higher = more signal;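 further: binding of Prmt1 protein to compounds spotted on small-molecule microarray slides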
[12] = yeast growth modulation, basal conditions, primary screen, YJM789 clinical isolate, OD600, 24 h (AID 1089);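 further: growth of clinical yeast isolate S. cerevisiae YJM 789 seeded 1000 cells per well; test concentration not given here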; conditions: S. cerevisiae YJM789 growth, higher = more signal, called active from +8 up or from −8 down
[13] = fission yeast growth modulation, primary screen, strain 972, OD600, 24 h, no modulator (AID 1090);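 further: basal condition with compound alone and no growth modifier present; test concentration not given here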; conditions: S. pombe 972 growth, higher = more signal, called active from +8 up or from −8 down
[14] = S. cerevisiae growth modulation with rapamycin, primary screen, strain BY4716, OD600, 96 h (AID 1091); conditions: higher = more signal, called active from +8 up or from −8 down; further: test concentration not given here
[15] = biological target: Torsin-1A-interacting protein 2 (Homo sapiens) (UniProt Q8NFQ8); experiment: LULL1 binders on small-molecule microarray, primary screen, cell lysate, human LULL1 lysate, 635/667 nm fluorescence (AID 1092); conditions: hLULL1 lysate binding, 635 nm fluorescence, higher = more signal;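 further: probe is lysate of COS7 cells overexpressing human LULL1; score merges per-feature 667 nm fluorescence with signal-to-noise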
[16] = E. coli growth modulation, two-sided OD650, primary screen, E. coli filamentation project, strain DRC41, 24 h (AID 1093); conditions: OD650, 24 h, higher = more signal, called active from +8 up or from −8 down;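 further: MC1000 strain lacking acrAB efflux and sulA so SOS filamentation is blocked; test concentration not given here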
[17] = small-molecule microarray binders of probe aLefty2, primary screen, biochemical, biotinylated probe, 635/667 nm fluorescence (AID 1094); conditions: higher = more signal;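 further: score merges spot fluorescence near 667 nm with spot signal-to-noise ratio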
[18] = tested on: Noggin (protein binding on small-molecule microarray); experiment: Noggin binders on small-molecule microarray, primary screen, biochemical, 635/667 nm fluorescence (AID 1095); conditions: 635 nm fluorescence, higher = more signal;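 further: score merges 667 nm feature fluorescence with signal to noise over triplicate slides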
[19] = biological target: Neurogenic locus notch homolog protein 3 (Homo sapiens) (UniProt Q9UM47); experiment: NOTCH3 binders on small-molecule microarray, primary screen, biochemical, 635/667 nm fluorescence (AID 1096); conditions: NOTCH3 binding, 635 nm fluorescence, higher = more signal
Sequence of Neurogenic locus notch homolog protein 3 (Homo sapiens) (Q9UM47 whole entry, looked up): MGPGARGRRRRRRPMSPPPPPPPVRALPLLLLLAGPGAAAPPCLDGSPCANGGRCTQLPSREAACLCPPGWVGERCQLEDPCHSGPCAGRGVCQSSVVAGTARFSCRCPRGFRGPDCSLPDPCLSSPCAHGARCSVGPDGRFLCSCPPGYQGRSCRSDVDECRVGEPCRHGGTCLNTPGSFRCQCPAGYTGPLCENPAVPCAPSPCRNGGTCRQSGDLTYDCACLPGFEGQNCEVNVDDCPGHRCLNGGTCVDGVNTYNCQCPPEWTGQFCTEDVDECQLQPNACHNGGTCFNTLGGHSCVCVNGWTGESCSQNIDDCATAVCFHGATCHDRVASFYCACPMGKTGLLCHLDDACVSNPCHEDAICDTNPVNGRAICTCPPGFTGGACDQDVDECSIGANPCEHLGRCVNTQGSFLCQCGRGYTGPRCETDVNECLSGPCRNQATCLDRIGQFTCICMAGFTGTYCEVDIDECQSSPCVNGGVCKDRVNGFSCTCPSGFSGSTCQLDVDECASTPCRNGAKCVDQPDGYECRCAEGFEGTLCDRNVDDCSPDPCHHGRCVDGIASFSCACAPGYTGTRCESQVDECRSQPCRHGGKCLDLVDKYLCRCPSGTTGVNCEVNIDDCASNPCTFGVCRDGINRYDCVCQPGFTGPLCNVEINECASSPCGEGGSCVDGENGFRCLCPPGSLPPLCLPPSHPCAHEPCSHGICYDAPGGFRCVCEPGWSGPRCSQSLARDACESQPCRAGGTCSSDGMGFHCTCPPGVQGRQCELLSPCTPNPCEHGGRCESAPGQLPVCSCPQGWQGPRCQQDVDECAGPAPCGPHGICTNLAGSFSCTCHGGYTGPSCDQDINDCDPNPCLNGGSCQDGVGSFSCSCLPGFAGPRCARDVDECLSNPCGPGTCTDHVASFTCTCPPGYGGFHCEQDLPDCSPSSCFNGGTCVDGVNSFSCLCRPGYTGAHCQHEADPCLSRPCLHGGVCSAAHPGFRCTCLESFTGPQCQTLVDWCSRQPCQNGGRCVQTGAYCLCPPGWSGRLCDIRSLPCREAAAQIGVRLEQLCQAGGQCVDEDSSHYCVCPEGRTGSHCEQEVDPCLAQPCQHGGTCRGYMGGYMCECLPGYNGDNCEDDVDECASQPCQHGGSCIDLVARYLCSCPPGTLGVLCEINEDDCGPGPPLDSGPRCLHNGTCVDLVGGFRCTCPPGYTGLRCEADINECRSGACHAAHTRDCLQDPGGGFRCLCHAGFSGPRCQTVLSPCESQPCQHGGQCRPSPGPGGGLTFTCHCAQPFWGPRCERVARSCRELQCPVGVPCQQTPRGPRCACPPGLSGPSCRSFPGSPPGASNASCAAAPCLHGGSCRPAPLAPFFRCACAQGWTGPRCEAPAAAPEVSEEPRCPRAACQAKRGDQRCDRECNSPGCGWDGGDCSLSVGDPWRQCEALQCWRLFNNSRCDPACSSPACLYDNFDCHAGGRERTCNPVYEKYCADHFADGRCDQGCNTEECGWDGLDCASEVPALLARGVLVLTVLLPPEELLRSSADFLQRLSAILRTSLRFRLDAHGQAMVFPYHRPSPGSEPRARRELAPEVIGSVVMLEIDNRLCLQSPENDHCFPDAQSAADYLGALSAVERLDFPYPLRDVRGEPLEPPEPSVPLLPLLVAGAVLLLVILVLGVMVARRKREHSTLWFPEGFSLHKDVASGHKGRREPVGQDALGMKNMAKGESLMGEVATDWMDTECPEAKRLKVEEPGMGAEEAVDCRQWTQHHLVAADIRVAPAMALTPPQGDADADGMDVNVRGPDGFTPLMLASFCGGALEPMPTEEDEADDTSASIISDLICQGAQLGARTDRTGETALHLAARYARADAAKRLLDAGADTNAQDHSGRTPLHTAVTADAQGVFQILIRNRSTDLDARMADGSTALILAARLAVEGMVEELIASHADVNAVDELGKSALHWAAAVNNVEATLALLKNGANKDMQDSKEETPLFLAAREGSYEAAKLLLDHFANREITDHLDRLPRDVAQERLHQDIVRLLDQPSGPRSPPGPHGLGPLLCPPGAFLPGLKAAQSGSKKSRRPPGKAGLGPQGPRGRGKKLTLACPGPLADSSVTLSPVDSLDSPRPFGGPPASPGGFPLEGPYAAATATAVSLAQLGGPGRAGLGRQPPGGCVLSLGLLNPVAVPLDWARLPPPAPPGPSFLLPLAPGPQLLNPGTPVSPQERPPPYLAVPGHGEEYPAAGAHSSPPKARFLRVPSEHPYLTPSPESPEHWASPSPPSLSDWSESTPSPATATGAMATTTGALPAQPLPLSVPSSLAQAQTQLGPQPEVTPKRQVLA

[20] = small-molecule microarray binders of probe aEGFR, primary screen, biochemical, biotinylated probe, 635/667 nm fluorescence (AID 1097); conditions: higher = more signal;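 further: probe is a biotinylated anti-EGFR antibody binding compounds printed on slides; score combines fluorescence near 667 nm and signal to noise of each spot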

Row | SMILES | composite z-score [1] | composite z-score [2] | composite z-score [3] | composite z-score [4] | composite z-score [5] | composite z-score [6] | composite z-score [7] | z-score [8] | composite z-score [9] | composite z-score [10] | composite z-score [11] | z-score [12] | z-score [13] | z-score [14] | composite z-score [15] | z-score [16] | composite z-score [17] | composite z-score [18] | composite z-score [19] | composite z-score [20]
1 | COc1ccc(COC2OC[C@]3(C)[C@H]4C5=C(CN3C(=O)OC(C)(C)C)[C@H](C)C(CO)C(CO)C5CC[C@@H]24)cc1 (stereo not given in full) | 0.262 | 1.27 | -0.0832 | 0.424 | 1.65 | 1.02 | 0.982 | 2.67 (inactive) | 1.98 | -0.069 | 0.482 | 0.677 (inactive) | 0.805 (inactive) | 0.502 (inactive) | 3.27 | -1.76 (inactive) | 0.341 | 0.277 | 1.06 | 0.0699
2 | CN(C)CCCNC(=O)[C@@]1(c2ccc([N+](=O)[O-])cc2)CC(=O)N(C2CCCCC2)[C@@H]1c1ccc(CO)cc1 | 0.4 | 0.595 | -0.0717 | -0.466 | -0.513 | 1.52 | 0.692 | -0.767 (inactive) | -0.114 | 0.0373 | 1.54 | 1.78 (inactive) | -8.13 (active) | -1.97 (inactive) | 1.09 | 0.59 (inactive) | -0.0259 | 0.0069 | 0.444 | -0.0978
3 | CC1(C)[C@@H]2CC(C(O)C3C=CC4C(=O)N(c5ccccc5)C(=O)C4N3Nc3ccccc3)=C[C@H]1C2 (stereo not given in full) | 0.11 | -0.6 | 0.062 | 0.45 | 1.03 | 1.15 | 0.886 | -0.559 (inactive) | 0.889 | 0.142 | -0.0035 | -0.4 (inactive) | 0.286 (inactive) | -0.136 (inactive) | 2.58 | -0.936 (inactive) | -0.0008 | -0.161 | 0.367 | -0.0431
4 | CN(C)C(=O)[C@@]1(Cc2ccccc2)N=C(c2ccc(OCCCO)cc2)O[C@H]1c1ccccc1N=[N+]=[N-] | 0.0567 | -0.204 | 0.061 | 0.64 | 1.55 | 1.56 | 1.12 | -1.66 (inactive) | 1.69 | -0.353 | 1.53 | -2.59 (inactive) | -1.89 (inactive) | 4.73 (inactive) | 3.3 | 0.875 (inactive) | 0.306 | 0.835 | 1.11 | 0.0595
5 | CC(C)c1ccc(NN2C(C(O)c3cc(C(F)(F)F)cc(C(F)(F)F)c3)C=CC3C(=O)N(c4ccccc4)C(=O)C32)cc1 (stereo not given) | 0.43 | -0.165 | -0.0165 | 0.13 | 1.24 | 1.69 | 1.28 | 0.0782 (inactive) | 0.273 | 0.213 | 0.353 | 0.89 (inactive) | 0.183 (inactive) | 3.38 (inactive) | 3.22 | -2.08 (inactive) | -0.0831 | -0.722 | 0.245 | -0.152
6 | NCCCCCNC(=O)[C@@H]1C[C@@H]2C(=O)N[C@@H](Cc3ccccc3)C(=O)N2[C@@H]1c1cccc(OCCO)c1 | 0.185 | 0.291 | -0.107 | 0.106 | 0.514 | 1.32 | 1.08 | 1.39 (inactive) | -0.122 | -0.0645 | 0.715 | 0.653 (inactive) | -0.175 (inactive) | 0.68 (inactive) | 1.8 | -0.47 (inactive) | -0.0075 | 0.363 | -0.448 | -0.218
7 | CS(=O)(=O)CCOC(=O)C1=CC(CCCO)=CC(c2ccc(CN3CCCC3)cc2)N(Cc2cc3c(cc2Br)OCO3)C=C1C(=O)OCCS(C)(=O)=O (stereo not given) | 0.26 | 1.77 | 0.127 | 1.22 | 1.38 | 2.1 | 1.25 | -0.271 (inactive) | 0.624 | 0.224 | 1.46 | 0.978 (inactive) | -5.34 (inactive) | -1.62 (inactive) | 2.5 | -0.567 (inactive) | 0.0417 | 0.334 | 1.15 | 0.101
8 | C=CC[C@@]1(C(=O)N(C)C)N=C(c2ccc(OCCCO)cc2)O[C@@H]1c1ccccc1N=[N+]=[N-] | 1.12 | 1.72 | 0.0732 | 0.622 | 0.984 | 1.52 | 1.29 | 2.35 (inactive) | 1.21 | 0.011 | 1.55 | -0.431 (inactive) | -0.0481 (inactive) | -0.0865 (inactive) | 3.57 | 0.724 (inactive) | 0.193 | 1.07 | 1.06 | 0.276
9 | CC(C)(C)OC(=O)CC[C@@]1(C(=O)NCCN2CCOCC2)N=C(c2ccc(OCCCO)cc2)O[C@@H]1c1ccccc1N=[N+]=[N-] | 0.793 | 0.122 | 0.0789 | 1.01 | 1.49 | 1.56 | 1.32 | 4.07 (inactive) | 1.67 | 0.232 | 1.45 | -0.174 (inactive) | -0.182 (inactive) | -0.336 (inactive) | 3.09 | -0.115 (inactive) | 0.591 | -0.0404 | 1.11 | 0.171
10 | O=C1OCCC/C=C\[C@H]2OC34C=CCN(Cn5nnc6ccccc65)C(=O)[C@H]3N(CCCCCCO)C(=O)[C@@H]4C12 (stereo not given in full) | 0.144 | 1.57 | -0.167 | -1.04 | -0.969 | 0.0553 | 1.25 | -0.584 (inactive) | -0.582 | -0.273 | 0.827 | -3.24 (inactive) | -0.0541 (inactive) | -1.28 (inactive) | 3.5 | 2.87 (inactive) | -0.181 | -0.272 | -0.269 | -0.224
